The source of these data is PubChem BioAssay.

Structures are written as SMILES. Calls of active or inactive are those of the source.

Experiment [1] deals with PRMT1 (protein arginine N-methyltransferase 1). Put plainly: PRMT1 binders on small-molecule microarrays, primary screen, biochemical, small-molecule microarray, 635 nm fluorescence (AID 1088).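 Also: binding of Prmt1 protein to compounds spotted on small-molecule microarray slides.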 To be noted: small-molecule microarray binding, higher = more signal.
The nature of experiment [2]: yeast growth modulation, basal conditions, primary screen, YJM789 clinical isolate, OD600, 24 h (AID 1089).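 Also: growth of clinical yeast isolate S. cerevisiae YJM 789 seeded 1000 cells per well; test concentration not given here.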 To be noted: S. cerevisiae YJM789 growth, higher = more signal, called active from +8 up or from −8 down.
A short description of experiment [3]: fission yeast growth modulation, primary screen, strain 972, OD600, 24 h, no modulator (AID 1090).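 Also: basal condition with compound alone and no growth modifier present; test concentration not given here.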 To be noted: S. pombe 972 growth, higher = more signal, called active from +8 up or from −8 down.
The nature of experiment [4]: S. cerevisiae growth modulation with rapamycin, primary screen, strain BY4716, OD600, 96 h (AID 1091). Also: test concentration not given here. To be noted: higher = more signal, called active from +8 up or from −8 down.
The target of experiment [5] is Torsin-1A-interacting protein 2 (Homo sapiens) (UniProt Q8NFQ8). As to the kind of experiment: LULL1 binders on small-molecule microarray, primary screen, cell lysate, human LULL1 lysate, 635/667 nm fluorescence (AID 1092).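 Also: probe is lysate of COS7 cells overexpressing human LULL1; score merges per-feature 667 nm fluorescence with signal-to-noise.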 To be noted: hLULL1 lysate binding, 635 nm fluorescence, higher = more signal.
Experiment [6] is described as follows: E. coli growth modulation, two-sided OD650, primary screen, E. coli filamentation project, strain DRC41, 24 h (AID 1093).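 Also: MC1000 strain lacking acrAB efflux and sulA so SOS filamentation is blocked; test concentration not given here.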 To be noted: OD650, 24 h, higher = more signal, called active from +8 up or from −8 down.
Experiment [7] is described as follows: small-molecule microarray binders of probe aLefty2, primary screen, biochemical, biotinylated probe, 635/667 nm fluorescence (AID 1094).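 Also: score merges spot fluorescence near 667 nm with spot signal-to-noise ratio.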 To be noted: higher = more signal.
The test system of experiment [8] is Noggin (protein binding on small-molecule microarray). As to the kind of experiment: Noggin binders on small-molecule microarray, primary screen, biochemical, 635/667 nm fluorescence (AID 1095).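 Also: score merges 667 nm feature fluorescence with signal to noise over triplicate slides.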 To be noted: 635 nm fluorescence, higher = more signal.
For experiment [9], the target named is Neurogenic locus notch homolog protein 3 (Homo sapiens) (UniProt Q9UM47). As to the kind of experiment: NOTCH3 binders on small-molecule microarray, primary screen, biochemical, 635/667 nm fluorescence (AID 1096). To be noted: NOTCH3 binding, 635 nm fluorescence, higher = more signal.
Experiment [10] can be described thus: small-molecule microarray binders of probe aEGFR, primary screen, biochemical, biotinylated probe, 635/667 nm fluorescence (AID 1097).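 Also: probe is a biotinylated anti-EGFR antibody binding compounds printed on slides; score combines fluorescence near 667 nm and signal to noise of each spot.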 To be noted: higher = more signal.
For experiment [11], the system named is Plasmodium falciparum Sir2 (PF13_0152, Sir2A). As to the kind of experiment: pfSir2 binders on small-molecule microarrays, primary screen, biochemical, small-molecule microarray, 635 nm fluorescence (AID 1098).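 Also: score merges spot fluorescence intensity with its signal-to-noise ratio.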 To be noted: small-molecule microarray binding, fluorescence 635 nm; higher = more signal.
The nature of experiment [12]: small-molecule microarray binders of probe aDKK1, primary screen, biochemical, biotinylated probe, 635/667 nm fluorescence (AID 1099).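 Also: score merges 667nm spot fluorescence with signal to noise across triplicate slides; reference of the scale not given here.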 To be noted: higher = more signal.
A short description of experiment [13]: small-molecule microarray binders of probe aCHRDL2, primary screen, biochemical, biotinylated probe, 635/667 nm fluorescence (AID 1100). To be noted: higher = more signal.
Experiment [14] can be described thus: splicing luciferase reporter signal modulators, primary screen, spliceosome inhibition project, cell-based, HEK293, splice +/- reporter (AID 1101).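 Also: HEK293 cells carrying a splicing-competent luciferase reporter gene; test concentration not given here.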 To be noted: luminescence, 24 h, higher = more signal, called active from +8 up or from −8 down. Background: Reporter assays use an easily measured gene product as a stand-in for the process of interest.
Experiment [15] has as its target Fibroblast growth factor 10 (Homo sapiens) (UniProt O15520). Put plainly: FGF10 binders on small-molecule microarrays, primary screen, biochemical, small-molecule microarray, 635 nm fluorescence (AID 1102). To be noted: FGF10 binding, fluorescence 635 nm, higher = more signal.
Experiment [16] has as its system glycogen synthase kinase-3 (GSK3A per assay name; protocol says GSK3B). Put plainly: GSK3 binders on small-molecule microarrays, primary screen, biochemical, small-molecule microarray, 635 nm fluorescence, GSK3A (AID 1103). Also: the record names both GSK3A and GSK3B. To be noted: small-molecule microarray binding, fluorescence 635 nm; higher = more signal.
Experiment [17] concerns the target Epidermal growth factor receptor (Homo sapiens) (UniProt P00533). Put plainly: EGFR binders on small-molecule microarrays, primary screen, biochemical, small-molecule microarray, 635 nm fluorescence (AID 1104).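 Also: score merges 667 nm emission intensity with spot signal to noise over triplicate slides.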 To be noted: EGFR binding, higher = more signal.
The target of experiment [18] is Follistatin-related protein 3 (Homo sapiens) (UniProt O95633). Put plainly: FSTL3 binders on small-molecule microarrays, primary screen, biochemical, small-molecule microarray, 635 nm fluorescence (AID 1105).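 Also: score merges emission near 667 nm and signal to noise per printed spot across three slides.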 To be noted: FSTL3 binding, higher = more signal.
The target in experiment [19] is Dickkopf-related protein 1 (Homo sapiens) (UniProt O94907). Put plainly: DKK1 binders on small-molecule microarrays, primary screen, biochemical, small-molecule microarray, 635 nm fluorescence scan (AID 1106).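 Also: score merges emission near 667 nm with signal to noise over three replicate slides.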 To be noted: DKK1 binding, higher = more signal.
The subject of experiment [20] is Inhibin beta A chain (activin A). Put plainly: INHBA (activin A) binders on microarrays, primary screen, biochemical, small-molecule microarray, 635 nm fluorescence scan (AID 1107).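 Also: mouse activin A protein probed at 4.33 µg/mL on printed slides; score merges bound-protein fluorescence near 667 nm with spot signal-to-noise.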 To be noted: small-molecule microarray binding, higher = more signal.

Chain of Epidermal growth factor receptor (Homo sapiens) (P00533 whole entry, looked up): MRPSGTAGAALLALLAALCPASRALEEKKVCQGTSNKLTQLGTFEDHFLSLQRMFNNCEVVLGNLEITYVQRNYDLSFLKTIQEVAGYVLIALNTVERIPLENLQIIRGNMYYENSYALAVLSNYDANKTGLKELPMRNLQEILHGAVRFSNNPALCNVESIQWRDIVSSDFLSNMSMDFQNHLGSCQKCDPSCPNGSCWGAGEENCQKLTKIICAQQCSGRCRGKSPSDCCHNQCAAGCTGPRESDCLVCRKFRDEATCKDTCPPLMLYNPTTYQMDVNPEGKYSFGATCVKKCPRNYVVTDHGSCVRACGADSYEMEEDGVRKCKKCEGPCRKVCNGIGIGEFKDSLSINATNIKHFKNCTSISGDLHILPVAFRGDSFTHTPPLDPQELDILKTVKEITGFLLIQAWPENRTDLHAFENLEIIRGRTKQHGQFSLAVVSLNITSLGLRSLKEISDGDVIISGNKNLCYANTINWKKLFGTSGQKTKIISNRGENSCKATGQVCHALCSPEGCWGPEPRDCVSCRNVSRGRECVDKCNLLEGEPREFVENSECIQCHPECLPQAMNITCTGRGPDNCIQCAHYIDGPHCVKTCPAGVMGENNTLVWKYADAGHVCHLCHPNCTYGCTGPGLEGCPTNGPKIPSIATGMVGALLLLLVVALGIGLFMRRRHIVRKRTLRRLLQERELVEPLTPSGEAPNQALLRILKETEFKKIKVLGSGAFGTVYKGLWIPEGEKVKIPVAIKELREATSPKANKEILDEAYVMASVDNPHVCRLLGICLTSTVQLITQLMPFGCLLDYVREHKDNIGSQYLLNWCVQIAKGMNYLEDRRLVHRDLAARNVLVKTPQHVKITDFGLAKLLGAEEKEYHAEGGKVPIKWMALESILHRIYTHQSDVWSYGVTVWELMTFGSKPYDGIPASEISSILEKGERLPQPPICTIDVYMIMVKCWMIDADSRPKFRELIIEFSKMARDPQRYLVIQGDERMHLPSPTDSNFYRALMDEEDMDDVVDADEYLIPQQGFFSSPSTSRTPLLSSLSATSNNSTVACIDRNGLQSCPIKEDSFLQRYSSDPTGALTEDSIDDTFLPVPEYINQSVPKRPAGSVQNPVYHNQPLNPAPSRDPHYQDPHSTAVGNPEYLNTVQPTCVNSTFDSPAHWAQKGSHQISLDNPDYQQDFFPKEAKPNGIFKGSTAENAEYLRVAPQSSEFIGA
Chain of Neurogenic locus notch homolog protein 3 (Homo sapiens) (Q9UM47 whole entry, looked up): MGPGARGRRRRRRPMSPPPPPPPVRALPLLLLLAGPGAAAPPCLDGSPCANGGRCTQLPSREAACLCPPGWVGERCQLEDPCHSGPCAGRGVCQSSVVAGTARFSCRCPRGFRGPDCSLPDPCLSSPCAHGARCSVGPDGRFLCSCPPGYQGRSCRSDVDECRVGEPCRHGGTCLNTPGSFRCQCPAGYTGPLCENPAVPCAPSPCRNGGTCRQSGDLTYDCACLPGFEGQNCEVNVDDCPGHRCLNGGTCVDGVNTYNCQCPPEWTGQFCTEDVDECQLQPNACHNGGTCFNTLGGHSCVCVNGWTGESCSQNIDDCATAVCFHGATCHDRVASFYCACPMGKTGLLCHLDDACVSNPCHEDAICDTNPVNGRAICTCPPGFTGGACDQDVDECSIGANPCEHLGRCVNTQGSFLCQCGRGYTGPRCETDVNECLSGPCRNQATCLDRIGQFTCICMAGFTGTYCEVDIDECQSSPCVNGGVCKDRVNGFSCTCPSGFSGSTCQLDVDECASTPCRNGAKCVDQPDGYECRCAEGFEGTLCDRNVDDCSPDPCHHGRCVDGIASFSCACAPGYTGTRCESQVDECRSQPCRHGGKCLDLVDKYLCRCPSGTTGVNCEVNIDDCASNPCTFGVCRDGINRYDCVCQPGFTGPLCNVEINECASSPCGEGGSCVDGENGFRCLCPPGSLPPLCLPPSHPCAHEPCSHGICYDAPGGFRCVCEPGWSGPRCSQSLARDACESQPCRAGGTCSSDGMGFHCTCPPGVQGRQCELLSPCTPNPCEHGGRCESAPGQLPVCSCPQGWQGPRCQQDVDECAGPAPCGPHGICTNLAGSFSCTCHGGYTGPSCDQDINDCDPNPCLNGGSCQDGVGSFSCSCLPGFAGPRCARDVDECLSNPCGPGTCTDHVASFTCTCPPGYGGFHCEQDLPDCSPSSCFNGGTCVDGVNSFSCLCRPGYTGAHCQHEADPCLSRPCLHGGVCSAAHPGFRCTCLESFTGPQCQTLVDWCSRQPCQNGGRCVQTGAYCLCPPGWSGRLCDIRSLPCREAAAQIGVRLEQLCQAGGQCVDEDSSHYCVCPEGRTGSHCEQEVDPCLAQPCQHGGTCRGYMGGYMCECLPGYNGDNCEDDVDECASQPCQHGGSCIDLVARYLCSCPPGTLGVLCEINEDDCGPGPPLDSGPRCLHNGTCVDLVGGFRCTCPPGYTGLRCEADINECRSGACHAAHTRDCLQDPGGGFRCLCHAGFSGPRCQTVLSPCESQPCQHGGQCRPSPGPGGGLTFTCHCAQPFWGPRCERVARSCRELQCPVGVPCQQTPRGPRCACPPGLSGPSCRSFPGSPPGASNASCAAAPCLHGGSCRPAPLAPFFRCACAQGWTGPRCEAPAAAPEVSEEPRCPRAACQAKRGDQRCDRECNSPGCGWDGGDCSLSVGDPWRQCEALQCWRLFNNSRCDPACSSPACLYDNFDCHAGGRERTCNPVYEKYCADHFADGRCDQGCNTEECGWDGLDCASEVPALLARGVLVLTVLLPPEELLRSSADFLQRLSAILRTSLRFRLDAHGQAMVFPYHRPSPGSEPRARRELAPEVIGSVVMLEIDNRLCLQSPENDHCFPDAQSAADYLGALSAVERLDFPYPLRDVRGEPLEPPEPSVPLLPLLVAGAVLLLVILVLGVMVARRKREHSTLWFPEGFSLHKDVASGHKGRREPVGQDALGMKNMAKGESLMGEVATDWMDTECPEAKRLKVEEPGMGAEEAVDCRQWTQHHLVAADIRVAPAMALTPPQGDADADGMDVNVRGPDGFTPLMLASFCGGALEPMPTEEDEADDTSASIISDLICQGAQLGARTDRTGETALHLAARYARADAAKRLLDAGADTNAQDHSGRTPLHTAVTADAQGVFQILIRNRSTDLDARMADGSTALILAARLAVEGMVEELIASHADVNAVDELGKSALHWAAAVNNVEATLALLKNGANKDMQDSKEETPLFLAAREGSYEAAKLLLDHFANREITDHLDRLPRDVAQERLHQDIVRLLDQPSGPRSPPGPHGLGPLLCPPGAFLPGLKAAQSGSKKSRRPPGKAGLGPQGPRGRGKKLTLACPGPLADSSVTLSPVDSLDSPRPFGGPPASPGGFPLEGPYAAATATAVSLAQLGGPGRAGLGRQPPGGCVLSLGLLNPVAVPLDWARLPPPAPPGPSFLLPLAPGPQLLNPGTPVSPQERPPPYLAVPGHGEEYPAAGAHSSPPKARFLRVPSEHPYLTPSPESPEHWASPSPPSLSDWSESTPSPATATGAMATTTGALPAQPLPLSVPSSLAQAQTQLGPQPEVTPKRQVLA
Chain of Torsin-1A-interacting protein 2 (Homo sapiens) (Q8NFQ8 whole entry, looked up): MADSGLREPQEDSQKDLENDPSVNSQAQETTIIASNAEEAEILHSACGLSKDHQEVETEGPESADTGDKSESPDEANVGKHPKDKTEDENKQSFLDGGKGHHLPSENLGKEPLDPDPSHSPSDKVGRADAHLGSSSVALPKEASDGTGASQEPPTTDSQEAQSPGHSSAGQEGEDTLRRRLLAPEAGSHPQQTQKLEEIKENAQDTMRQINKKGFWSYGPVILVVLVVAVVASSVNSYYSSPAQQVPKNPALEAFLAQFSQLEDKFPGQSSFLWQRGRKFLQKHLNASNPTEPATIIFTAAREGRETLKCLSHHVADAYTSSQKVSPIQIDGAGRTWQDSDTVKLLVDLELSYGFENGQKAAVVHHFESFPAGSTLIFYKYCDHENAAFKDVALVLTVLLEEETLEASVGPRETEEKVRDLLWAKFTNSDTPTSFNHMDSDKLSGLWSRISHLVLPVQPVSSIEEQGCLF
Chain of Fibroblast growth factor 10 (Homo sapiens) (O15520 whole entry, looked up): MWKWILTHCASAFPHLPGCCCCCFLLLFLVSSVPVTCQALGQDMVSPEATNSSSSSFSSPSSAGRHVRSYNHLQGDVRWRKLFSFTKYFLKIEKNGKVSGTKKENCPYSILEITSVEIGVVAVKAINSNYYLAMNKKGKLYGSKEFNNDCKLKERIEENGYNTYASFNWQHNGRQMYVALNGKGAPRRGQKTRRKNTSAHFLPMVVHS
Chain of Follistatin-related protein 3 (Homo sapiens) (O95633 whole entry, looked up): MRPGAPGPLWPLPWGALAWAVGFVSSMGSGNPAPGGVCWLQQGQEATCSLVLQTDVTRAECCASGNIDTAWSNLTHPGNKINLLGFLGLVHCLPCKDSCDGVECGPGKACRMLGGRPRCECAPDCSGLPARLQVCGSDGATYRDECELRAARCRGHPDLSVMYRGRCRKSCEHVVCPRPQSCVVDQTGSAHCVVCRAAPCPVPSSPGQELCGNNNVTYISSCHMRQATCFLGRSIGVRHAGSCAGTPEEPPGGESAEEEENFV
Chain of Dickkopf-related protein 1 (Homo sapiens) (O94907 whole entry, looked up): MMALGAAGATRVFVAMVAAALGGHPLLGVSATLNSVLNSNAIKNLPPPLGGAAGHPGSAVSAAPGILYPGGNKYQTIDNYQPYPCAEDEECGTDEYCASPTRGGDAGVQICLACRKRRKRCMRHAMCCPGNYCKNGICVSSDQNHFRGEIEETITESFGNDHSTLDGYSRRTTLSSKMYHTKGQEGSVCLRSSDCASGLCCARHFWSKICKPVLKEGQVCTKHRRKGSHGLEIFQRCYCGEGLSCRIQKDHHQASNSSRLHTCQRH

Turning to `C=CCOC(=O)[C@@H]1[C@H]2C(=O)O[C@H](c3ccccc3)[C@H](c3ccccc3)N2[C@H](c2ccc(OCCOC(=O)[C@H]3C[C@H]4C(=O)N[C@@H](CCCC[N+](C)(C)C)C(=O)N4[C@H]3c3cccc(OCCO)c3)cc2)[C@@]12C(=O)Nc1ccc(I)cc12`, the composite z-score in experiment [1] was 1.59; in experiment [5], 2.34; in experiment [7] it was 0.0631; in experiment [8], 1.45; in [9], 1.13; in experiment [10], 0.0527. The composite z-score in experiment [11] was 1.53; in experiment [12], 0.135; in [13], -0.0036; in [15], 1.21; in experiment [16], 1.29; in experiment [17] it was 1.32. For the same compound, the composite z-score in [18] came to 1.43; in experiment [19] it was 1.7; in experiment [20] it was 0.538. Moreover, the z-score in experiment [2] was 0.904 (inactive); in experiment [3], 1.04 (inactive); in experiment [4] it was 4.48 (inactive); in experiment [6], 0.254 (inactive); in experiment [14], -0.241 (inactive).
For the compound `C=C(CCCC)C(=O)CC[C@H](OC(=O)c1ccccc1-c1ccccc1C(=O)O)c1ccc(CO)o1`, the composite z-score in [1] was 1.55; in experiment [5], 1.99; in experiment [7], -0.132; in [8] it was 1.35; in [9] it was 1.06; in experiment [10] it was -0.065. Also, the composite z-score was 1.15 in experiment [11]; -0.28 in experiment [12]; -0.635 in experiment [13]; 1.51 in [15]; 1.1 in experiment [16]; 0.264 in experiment [17]. In addition, the composite z-score in experiment [18] turned out to be 1.2; in [19], 1.02; in experiment [20], 0.64. Moreover, the z-score in [2] was -0.521 (inactive); in experiment [3] it was 0.162 (inactive); in experiment [4] it was 0.437 (inactive); in experiment [6], 0.251 (inactive); in [14], 0.144 (inactive).
In the case of `COc1ccccc1CN1C(=O)c2ccccc2[C@](Cc2ccccc2I)(C(=O)NCc2ccccc2)[C@@H]1c1ccc(CO)cc1`, the composite z-score in [1] is 1.02; in [5] it was 2.22; in experiment [7], 0.0023; in experiment [8] it was -0.373; in experiment [9], -0.418; in [10], -0.0432. The composite z-score in experiment [11] is 0.17; in experiment [12], 0.131; in experiment [13], 0.875; in experiment [15], 0.184; in [16] it was -0.0893; in experiment [17], -0.593. Also, the values for the composite z-score in [18], in experiment [19] and in [20] were -0.457, -0.341 and 0.9, respectively. In addition, the z-score in experiment [2] is -0.295 (inactive); in experiment [3], -0.127 (inactive); in [4] it was -0.694 (inactive); in [6], 0.106 (inactive); in [14] it was 0.164 (inactive).
For the compound `COc1ccc(C(O)C2C=CC3C(=O)N(c4ccccc4)C(=O)C3N2Nc2ccccc2)c2ccccc12` (stereo not given), the composite z-score in [1] is 0.802; in [5] it was 2.23; in experiment [7], 0.189; in [8], -0.659; in experiment [9] it was 0.459; in [10] it was -0.0949. Besides, the composite z-score was 1 in [11]; 0.927 in [12]; 0.947 in experiment [13]; -0.0394 in experiment [15]; 0.0564 in [16]; -0.413 in experiment [17]. Further, the composite z-score in [18] is 0.165; in [19], -0.611; in [20], 1.19. The z-score in experiment [2] was -1.41 (inactive); in [3], 1.81 (inactive); in experiment [4], -0.0303 (inactive); in [6] it was -0.807 (inactive); in [14], 0.66 (inactive).
With `C=CCOC(=O)[C@@H]1[C@H]2C(=O)O[C@H](c3ccccc3)[C@H](c3ccccc3)N2[C@H](c2ccc(OCCOC(=O)[C@H]3C[C@H]4C(=O)N[C@@H](CC(C)C)C(=O)N4[C@H]3c3cccc(OCCO)c3)cc2)[C@@]12C(=O)Nc1ccc(I)cc12`, the composite z-score in experiment [1] was 1.53; in experiment [5], 2.66; in [7], -0.0849; in experiment [8], 1.58; in experiment [9], 1.06; in experiment [10] it was -0.0769. Further, the composite z-score in [11] is 1.41; in [12], 0.169; in experiment [13] it was -0.135; in [15] it was 1.23; in experiment [16] it was 1.32; in experiment [17], 0.694. Further, the composite z-score in experiment [18] turned out to be 1.25; in experiment [19], 0.836; in [20], 0.255. Further, the z-score is 0.705 (inactive) in experiment [2]; 0.492 (inactive) in [3]; 2.65 (inactive) in experiment [4]; 0.147 (inactive) in [6]; -0.835 (inactive) in experiment [14].
